Hits are enriched below; roughly 3.7% of the tested compounds scored in any of these assays.
RGS4 inh: human RGS4 inhibition; P49798; Transcreener GDP fluorescence polarization, RGS4-accelerated GTP hydrolysis; Potency, µM (series often up to 114 µM), without a hit: top-dose activity change, negative = inhibition, usual class: inhibitors; hit rate 0.039% among 390,000; AID 504845; further: potency means the concentration at half of the fitted maximal effect; on the % scale 0 is the no-effect control and ±100 the full control effect; nearly all actives have a fitted effect of over 75% in size
Target sequence (P49798 whole entry, looked up): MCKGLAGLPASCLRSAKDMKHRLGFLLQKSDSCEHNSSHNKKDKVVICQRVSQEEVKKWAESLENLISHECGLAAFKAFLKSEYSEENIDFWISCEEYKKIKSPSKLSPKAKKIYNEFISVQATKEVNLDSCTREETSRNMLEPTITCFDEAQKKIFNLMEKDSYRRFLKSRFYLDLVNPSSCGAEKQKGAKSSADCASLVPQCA
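MLSMR compounds (23 nl, pin-transferred) preincubated 10 min at room temperature with a 500nM (2x) first reagent, then RGS4 at 900nM (2x) plus Transcreener GDP mix added; fluorescence polarization (620/688 nm) read before and after 90 min at 30 °C.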
BRCA1 expr act: activators of BRCA1 expression; MCF7-BRCA1-FFLuc reporter, luminescence, 48 h; response scale: scaled: vehicle 0%, 10 µM genistein 100%; Potency, µM (series often up to 46.1 µM), for the others: top-dose activation, usual class: activators; hit rate 1.1% among 380,000; AID 624202; further: potency means the concentration at half of the fitted maximal effect; nearly all actives have a fitted effect of over 80% in size
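Activators of BRCA1 expression were detected as increased firefly luciferase luminescence in engineered MCF7 cells after 48 h compound incubation. Signals were scaled to genistein 10 microM as full activation.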
D3 ag: activates the human D3 dopamine receptor; AID 652048; hit rate 0.58% among 410,000; P35462; D3R DiscoveRx beta-arrestin cells, luminescence, 90 min; max activation, %; in the data active means max activation above about 30%; further: 0% is about no effect
Target sequence (P35462 whole entry, looked up): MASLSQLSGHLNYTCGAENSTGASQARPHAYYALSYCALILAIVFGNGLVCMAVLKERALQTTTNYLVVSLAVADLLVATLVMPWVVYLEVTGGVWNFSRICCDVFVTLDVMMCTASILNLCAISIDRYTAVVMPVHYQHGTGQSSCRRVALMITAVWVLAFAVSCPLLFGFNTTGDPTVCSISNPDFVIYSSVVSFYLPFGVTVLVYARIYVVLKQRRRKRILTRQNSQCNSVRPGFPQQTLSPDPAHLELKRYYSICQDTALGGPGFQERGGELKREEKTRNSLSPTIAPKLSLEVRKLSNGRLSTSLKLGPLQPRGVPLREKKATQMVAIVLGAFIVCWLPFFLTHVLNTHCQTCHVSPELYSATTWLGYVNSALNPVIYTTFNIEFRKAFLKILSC
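Cells at 1500/well, incubated overnight, then treated with pinned compounds (dopamine as control) for 90 min at 37 degrees C. DiscoveRx reagent added for 30 - 60 minutes at room temperature; luminescence read.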
DRD3 antagonist: blocks the human D3 dopamine receptor. P35462. D3R cells, DiscoveRx beta-arrestin luminescence, antagonist mode; active compounds read low. max response, negative = inhibition, %. hit rate 2.5% among 360,000; in the data active means max response below about -50%; inconclusive means no clear call, values can overlap the other calls; further: on the % scale 0 is the no-effect control and ±100 the full control effect
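Cells plated overnight at 1500 cells/well, then exposed to library compounds with dopamine controls for 90 minutes at 37 degrees C. DiscoveRx reagent added for 30–60 minutes at room temperature; luminescence read, quantitative HTS format.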
B2AR arrestin: beta2AR (human) beta-arrestin recruitment activity | P07550 | beta-arrestin recruitment to beta2AR, cell-based reporter | Potency, µM (highest dose often 46.1 µM), for inactives: top-dose activation, usual class: activators | hit rate 0.02% among 330,000;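 further: potency means the concentration at half of the fitted maximal effect; 0% = DMSO controls and full agonism = EC100 isoproterenol or metaproterenol; nearly all actives have a fitted effect of over 65% in size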
PTHR1 agonist: activates the human parathyroid hormone receptor PTHR1; Q03431; HEK293 GP2 PTHR1 cells, GloSensor cAMP luminescence, 1 h; Potency, µM (top dose mostly 115 µM), without a hit: top-dose activation, hits mostly activators; hit rate 0.075% among 410,000; further: potency means the concentration at half of the fitted maximal effect; nearly all actives have a fitted effect of over 55% in size
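HEK-293-derived GP2 cells expressing PTHR1 and a GloSensor cAMP reporter, 3,000/well, plated overnight, given luciferin plus IBMX (each 0.5 mM as added) for 1 h at 37 °C, then compound for 1 h at 37 °C. Luminescence was read after 15 min at room temperature.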
The depositor's hits bear a star; i = inactive; ? = inconclusive; nt = no result shown; [ ] = dose if it differs, or a comment. Unless noted, the call rests on the fitted dose curve; in most records, active means well fitted curve in the direction sought with a large enough effect; inconclusive means small, poorly fitted or top-dose-only effect, or another doubt; inactive means no such curve, though single readings can be large; an effect the other way counts as inactive or inconclusive.

SMILES	RGS4 inh	BRCA1 expr act	D3 ag	DRD3 antagonist	B2AR arrestin	PTHR1 agonist
O=C(NCc1cccnc1)c1cccc(C(F)(F)F)c1	-9%	4%	-18	-9	-2%	-8%
Cn1sccc1=O	?	8%	-17	-71*	0%	-14%
O=C(NCCN1CCC(n2c(=O)[nH]c3ccccc32)CC1)c1cc(F)cc(F)c1	nt	17%	-11	-101*	nt	-10%
COC(=O)c1ccn(Cc2ccccc2Cl)n1	-23%	13µM*	-3	5	0%	i
Cc1ccc(S(=O)(=O)NC(=O)Nc2c(C)cccc2C)cc1	-5%	19%	-2	-2	0%	i
CCOC(=O)c1ccc(-n2c(N)c(C(=O)OC)c3nc4ccccc4nc32)cc1	-30%	nt	8	nt	nt	-24%
COc1ccc(CNCc2cccc(Cl)c2)cc1	-18%	24%	-14	-50*	0%	i
CCOc1ccc2nc(SCC(=O)N(C)C)[nH]c2c1	-2%	10µM*	-1	-2	0%	-47%[57.5 µM]
O=S(=O)(c1ccccc1)c1nc(-c2ccco2)oc1SCc1ccc(F)cc1	15%	nt	1	nt	nt	-4%
Cc1noc(C)c1COC(=O)c1ccc(F)c(S(=O)(=O)N2CCOCC2)c1	27%	4%	8	1	-1%	-21%
COc1ccc(O)c(-c2[nH]ncc2C(=O)c2ccccc2)c1	1%	0%	-6	-57*	0%	-3%[57.5 µM]
CC(C)c1nc2sc3c(=O)[nH]cnc3c2c2c1CCC2	-12%	39%	52*	7	0%	-33%
CN(CC(=O)Nc1c(Cl)cccc1Cl)C(=O)CNC(=O)c1ccco1	-2%	-4%	-1	-21	0%	-23%
Cn1c2ccccc2c(=O)c2ccc(Cl)cc21	nt	14µM*	2	0	nt	-3%
COc1ccc(NC(=O)N[C@H]2CC[C@@H](CC(=O)NC3CCC3)O[C@@H]2CO)cc1	nt	nt	7	13	nt	-10%
COC(=O)C1=C(C)N(Cc2ccccc2)C(=NCC(C)C)N[C@H]1c1cccc(C(F)(F)F)c1	-9%	-52%	3	5	0%	-29%
O=C(NCCN1CCC(n2c(=O)[nH]c3ccccc32)CC1)c1ccc(F)c(C(F)(F)F)c1	nt	10%	-14	-84*	nt	-23%
CC(NC(=O)c1ccc2c(c1)CCN2S(=O)(=O)c1ccc(Cl)cc1)c1ccccc1 (stereo not given)	-12%	nt	-13	nt	nt	i
Cc1nc2cc(NC(=O)C3(C)CCCN(C(C)C)C3)ccc2o1 (stereo not given)	nt	40%	-5	6	nt	i
CCc1ccc(-c2ccc(SCC(=O)NCC3CCCO3)nn2)cc1 (stereo not given)	18%	2.5µM*	5	-20	0%	-29%
Cc1ccc(C)c(NC(=O)CCN2CCN(c3ccccc3F)CC2)c1	21%	4%	15	-64*	-1%	-61%
Cc1ccc2c(CN3CCCCC3CCO)cc(=O)oc2c1 (stereo not given)	-13%	-7%	3	10	0%	i
COc1ccccc1NC(=O)c1ccc(COc2ccc(C)c(C)c2)o1	-12%	nt	3	nt	nt	i
CC1CCCN(CCCNC(=O)c2cc(Sc3ccc(F)cc3)nc3ccccc23)C1 (stereo not given)	13%	nt	-41	nt	nt	i
COc1ccc(C(=O)NCCSC2CCCCC2)cc1	25%	1.8µM*	-4	-2	0%	-2%
SMILES	RGS4 inh	BRCA1 expr act	D3 ag	DRD3 antagonist	B2AR arrestin	PTHR1 agonist
Cc1ccc(C)c(-n2cc(CNCCCn3cccn3)c(-c3ccccc3)n2)c1	12%	0%	-18	-20	0%	i
CCOc1cc(/C=C2\CN(C)C/C(=C\c3ccc(O)c(OCC)c3)C2=O)ccc1O	-40%	-74%	-12	-52*	0%	-27%
Cc1ccc2c(=O)cc(C(=O)Nc3c(C)cccc3C)oc2c1	-30%	nt	4	nt	nt	i
Cc1oc2c(C)c3oc(=O)c4c(c3cc2c1C)CCCC4	-14%	-3%	32*	26	-1%	i
O=C(Nc1ccc(Cl)cn1)c1cccnc1	9%	-23%	3	-51*	0%	-14%
COc1ccc(CCC(=O)N2c3ccccc3N=C(c3ccc(C(F)(F)F)cc3)C2C(=O)NC(C)C)cc1 (stereo not given)	nt	nt	86*	0	nt	-34%
Cc1nonc1OCCN1CCN(c2ccccc2[N+](=O)[O-])CC1	-16%	-3%	-9	-58*	0%	-15%
Cc1ccc(CN2C(=O)C(Cc3ccccc3)Nc3ncnc(N4CCN(c5ccccc5)CC4)c32)cc1 (stereo not given)	?	-3%	-65	-140*	0%	-3%
COc1ccc(N2C(=O)CC(Cc3ccccc3)C2=O)cc1 (stereo not given)	10%	15%	0	16	0%	-5%[57.5 µM]
COc1ccc(N2CCN(C(=O)Cn3nnc(-c4cccs4)n3)CC2)cc1	2%	-19%	14	-103*	0%	-6%[57.5 µM]
OC(COCc1cccs1)CN1CCN(c2ccccn2)CC1 (stereo not given)	16%	6%	57*	-25	0%	i
O=C(Nc1ccccc1Sc1ccccc1)c1cnn2c1NC(=C1CC1)C=C2C(F)F	1%	20%	nt	nt	nt	nt
CCN1C(=O)c2ccccc2C1Nc1ccc(OCCN2CCCCC2)cc1 (stereo not given)	nt	nt	-21	nt	nt	nt
COc1ccccc1CNC(=O)C(NS(=O)(=O)c1ccc2c(c1)CCN2C(C)=O)C(C)C (stereo not given)	0%	nt	5	nt	nt	-5%
C=CC1=C(C)C2=Cc3c(C=C)c(C)c4[n]3[Sn+2][n]3c(c(C)c(CCC(=O)O)c3=CC3=NC(=C4)C(C)=C3CCC(=O)O)=CC1=N2	271%[56.9 µM]	nt	nt	nt	nt	nt
CCOC(=O)CN[C@@H](C(=O)N1CC[C@H]1C(=O)NCc1ccc(/C(N)=N/O)cc1)C1CCCCC1	nt	nt	4	nt	nt	nt
CC(=O)Nc1ccc(OCC(O)Cn2c3ccccc3c3ccccc32)c(C)c1 (stereo not given)	-8%	-81%	31*	26	0%	i
Cn1nc(-c2ccccn2)nc2c(=O)n(C)c(=O)nc1-2	-27%	-100%	-18	-69*	0%	-4%

Screening data: PubChem, National Center for Advancing Translational Sciences (NCATS)
